Results filed as inconclusive are left out. A call without a number means that no potency is given here. The source made the active and inactive calls. Calls come from the whole dose curve; as a rule, active = well fitted inhibition curve with a large enough effect; inconclusive = small, poorly fitted or top-dose-only effect; inactive = flat fitted curve, though single readings scatter.
How the values were obtained:
Experiment in all cases: qHTS profiling for inhibitors of Plasmodium falciparum proliferation (AID 504749); note: nearly all actives have a fitted effect of over 60% in size
Conditions in all cases: P. falciparum in erythrocytes, SYBR Green DNA, 72 h; series mostly up to 28.7 µM
[1] = system: CP217
Procedure, shortened: (§1)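 Quantitative HTS: compounds pinned into medium, infected erythrocytes added (0.3% parasitemia, 2.5% hematocrit), 72 h culture at 37 C under 5% CO2. Saponin/Triton lysis with SYBR Green I, overnight RT, then fluorescence read.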

[2] = system: CP237
Procedure, shortened: as §1

[3] = system: CP238
Procedure, shortened: as §1

[4] = system: CP247
Procedure, shortened: as §1

[5] = system: CP250
Procedure, shortened: as §1

[6] = system: CP252
Procedure, shortened: as §1

[7] = system: CP256
Procedure, shortened: as §1

[8] = system: CP260
Procedure, shortened: as §1

[9] = system: CP262
Procedure, shortened: as §1

[10] = system: CP265
Procedure, shortened: as §1
Potency is the fitted concentration of half-maximal effect.

| SMILES | Potency [1] | Potency [2] | Potency [3] | Potency [4] | Potency [5] | Potency [6] | Potency [7] | Potency [8] | Potency [9] | Potency [10] |
| --- | --- | --- | --- | --- | --- | --- | --- | --- | --- | --- |
| Cc1cc(O)ccc1Cl | inactive | inactive | inactive | inactive | inactive | inactive | inactive | inactive | inactive | inactive |
| C[C@]12CCC(=O)C(O)=C1CC[C@@H]1[C@H]3CCC(=O)[C@@]3(C)CC[C@@H]12 | inactive | inactive | inactive | inactive |  | inactive |  | inactive | inactive |  |
| CC(=O)OCC1=C(C(=O)O)N2C(=O)[C@@H](N)[C@@H]2SC1 |  | inactive |  |  |  |  |  | inactive | inactive |  |
| CCCN1CCC[C@H](c2cccc(O)c2)C1 | inactive |  | inactive |  | inactive | inactive | inactive | inactive | inactive | inactive |
| Cc1ccc(Cl)c(O)c1 | inactive | inactive | inactive | inactive | inactive | inactive | inactive | inactive | inactive | inactive |
| O=C(O)COc1ccccc1 | inactive | inactive | inactive | inactive | inactive | inactive | inactive | inactive | inactive | inactive |
| C=CCN1CC[C@]23CCCCC2[C@H]1Cc1ccc(O)cc13 (stereo partly drawn) | inactive |  | inactive | inactive | inactive | inactive | inactive | inactive | inactive | inactive |
| CC(=O)[O][Hg][c]1ccccc1 | 7.08 µM (active) | 4.47 µM (active) | 5.62 µM (active) | 5.62 µM (active) | 7.08 µM (active) | 8.91 µM (active) | 8.91 µM (active) | 3.98 µM (active) |  | 8.91 µM (active) |
| CCCCCCCCCCCCCCCC[N+](C)(C)C |  | 7.08 µM (active) |  |  | 8.91 µM (active) |  |  | 5.62 µM (active) |  | 11.2 µM (active) |
| COC(=O)[C@@H](N)CCCN=C(N)N[N+](=O)[O-] | inactive | inactive | inactive | inactive | inactive | inactive | inactive | inactive | inactive | inactive |
| CN(C)[C@@H]1C(=O)C(C(N)=O)=C(O)[C@@]2(O)C(=O)C3=C(O)c4c(O)cccc4[C@@](C)(O)[C@H]3[C@H](O)[C@@H]12 | inactive |  | inactive | inactive | inactive |  |  |  |  | inactive |
| COC(C)(C)CCCC(C)C/C=C/C(C)=C/C(=O)OC(C)C (stereo not drawn) |  | 12.6 µM (active) | inactive |  |  |  |  |  | inactive | 11.2 µM (active) |
| C1CCC(NC2CCCCC2)CC1 | inactive | inactive | inactive | inactive | inactive | inactive |  | inactive | inactive | inactive |
| CCCCc1ccc(C(=O)O)nc1 | inactive | inactive | inactive | inactive | inactive | inactive | inactive | inactive | inactive | inactive |
| CCCCCCCCCC(CC)c1ccc(S(=O)(=O)O)cc1 (stereo not drawn) | inactive | inactive | inactive | inactive | inactive | inactive | inactive | inactive | inactive | inactive |
| c1ccc(C2(c3ccccc3)CC2C2=NCCN2)cc1 (stereo not drawn) | inactive | inactive | inactive | inactive | inactive | inactive |  |  | inactive | inactive |
| CC(C)NC(C)Cc1ccc(I)cc1 (stereo not drawn) | inactive |  | inactive | inactive | inactive | inactive | inactive | inactive | inactive | inactive |
| NC1=NC(=O)N2CC12 (stereo not drawn) |  |  | inactive |  | inactive | inactive |  | 10 µM (active) |  |  |
| CN[C@@H]1C[C@@H](c2ccc(Cl)c(Cl)c2)c2ccccc21 |  |  | inactive |  | inactive |  |  |  |  |  |
| CC[N+]1(CCOC(=O)C(O)(c2ccccc2)c2ccccc2)CCCCC1 | inactive | inactive |  |  | inactive | inactive |  | inactive | inactive | inactive |
| C#CC1(O)CCC2C3CCC4=CC(=O)CCC4(C)C3CCC21C (stereo not drawn) | inactive | inactive | inactive | inactive | inactive | inactive | inactive | inactive | inactive | inactive |
| NC(=O)CN1CC(O)CC1=O (stereo not drawn) | inactive | inactive | inactive | inactive | inactive | inactive | inactive | inactive | inactive | inactive |
| O=[N+]([O-])c1ccc([As](=O)(O)O)cc1 | 7.94 µM (active) | 7.94 µM (active) | 11.2 µM (active) |  | 7.08 µM (active) | 7.08 µM (active) | 10 µM (active) | 7.08 µM (active) | 8.49 µM (active) | 10 µM (active) |
| CN1C2CCC1CC(OC(=O)c1cc(Cl)cc(Cl)c1)C2 (stereo not drawn) | inactive | inactive | inactive | inactive | inactive | inactive | inactive | inactive | inactive | inactive |
| COC(=O)c1cncn1C(C)c1ccccc1 (stereo not drawn) |  |  |  |  |  |  |  |  | inactive |  |
| O=C(O)C(Cl)Cl | inactive | inactive | inactive | inactive | inactive | inactive | inactive | inactive | inactive | inactive |

From PubChem BioAssay (NCATS)
